# Laboratory results as given in ChEMBL document CHEMBL1157539, “Thousands of chemical starting points for antimalarial lead identification” (Nature, 2010).
# Tested on: Plasmodium falciparum
# Assay: GSK_TCMDC: Inhibition of Plasmodium falciparum Dd2 in whole red blood cells, using parasite LDH activity as an index of growth. Test compounds present at 2uM
# Type: functional
row,Compound,Inhibition
1,COc1cccc(-c2cccc(CNC3CCN(CC4Cn5c(=O)ccc6ccc(F)c4c65)CC3)c2)c1.O=C(O)C(F)(F)F (centres undefined),15%
2,CN(CCN(C)C(=O)NCc1ccccc1)C(=O)NCc1ccccc1,0%
3,Nc1cccc(CNCc2cccc(-c3csc(-c4nc5ccccc5[nH]4)c3)c2)c1.O=C(O)C(F)(F)F,63%
4,Fc1ccc2[nH]c3c(NCCN4CCCCC4)ncnc3c2c1,44%
5,CC(=NNC(N)=O)C1=C(O)C(c2ccccc2)N(C2CCCCC2)C1=O (centres undefined),96%
6,Cc1cc(Nc2ncc(Cl)c(Nc3ccccc3C(N)=O)n2)n[nH]1,96%
7,Nc1nccc2ccc(-c3ccc4ncccc4c3)cc12.O=C(O)C(F)(F)F,100%
8,CN1CCN(C(C(=O)NCc2cc(Cl)cc(Cl)c2)c2ccc(Nc3cccc(C(F)(F)F)c3)cc2)CC1 (centres undefined),98%
9,COc1cc(NCCCNC(=O)c2cc3c(Cl)cc(Cl)cc3[nH]2)nc2ccccc12,100%
10,CC[C@H](NC(=O)c1c(CN2CCC(N3CCCCC3)CC2)c(-c2ccccc2)nc2cc(O)ccc12)c1ccccc1,13%
11,CCN(CC)CCN(Cc1ccc(-c2ccc(C(F)(F)F)cc2)cc1)C(=O)Cn1c(SCc2ccc(F)cc2)nc(=O)c2ccccc21.O=C(O)C(O)C(O)C(=O)O,48%
12,Clc1ccc2c(NN=Cc3cccs3)ccnc2c1,96%
13,Clc1ccccc1CNc1noc(-c2sccc2Br)n1,93%
14,CCC(C)CN1C(=O)C(c2ccccc2)(c2ccccc2)N=C1N.O=CO (centres undefined),79%
